Inconclusive results are not listed. Entries that show only a call come without a potency. Calls of active or inactive are those of the source. Calls come from the whole dose curve; as a rule, active = well fitted curve in the direction sought with a large enough effect; inconclusive = small, poorly fitted or top-dose-only effect, or another doubt; inactive = no such curve, though single readings can be large or run the other way.
Potency is the fitted concentration of half-maximal effect.

The first assay in a line: qHTS for differential inhibitors of proliferation of Plasmodium falciparum line 3D7 (AID 1876). The settings on record: P. falciparum 3D7 proliferation inhibition; series mostly up to 28.7 µM. In general terms: qHTS replaces the single test concentration by a dilution series.
For the molecule `CC1=C(C(=O)O)N2C(=O)[C@@H](NC(=O)C(N)c3ccccc3)[C@H]2SC1` (some centres undefined), the Potency result was “inactive”. With `CC(C)NCC(O)c1ccc(NS(C)(=O)=O)cc1` (centres undefined), the Potency result was “inactive”. Same read-out and setting: for `CCN(CC)CC#CCOC(=O)C(O)(c1ccccc1)C1CCCCC1` (centres undefined) the value was 7.08 µM (active); for `CCCCS(=N)(=O)CCC(N)C(=O)O` (centres undefined), “inactive”.

In the case of `O=C(O)C1CCCN(CCC=C(c2ccccc2)c2ccccc2)C1` (centres undefined), the Potency result was “inactive”. Regarding `Nc1nc(N)c2nc(CNc3ccc(C(=O)NC(CCC(=O)O)C(=O)O)cc3)cnc2n1` (centres undefined), the Potency entry was “inactive”. On the same count and under the same terms, for `NC(=O)c1cccc(N)c1` the value was “inactive”; for `COc1cc2ncnc(Nc3cccc(Cl)c3)c2cc1OC`, 2.51 µM (active). Same read-out and setting: for `CCN1CCCC1CNC(=O)c1cc(S(N)(=O)=O)ccc1OC` (centres undefined) the value was “inactive”.

Another assay can be described thus: qHTS for differential inhibitors of proliferation of Plasmodium falciparum line D10 (AID 1877).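 Note: parasites grown with compound for 72 h before DNA staining.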 The settings on record: series mostly up to 28.7 µM.
Take `CC1=C(C(=O)O)N2C(=O)[C@@H](NC(=O)C(N)c3ccccc3)[C@H]2SC1` (some centres undefined): the Potency entry is “inactive”.

For the molecule `CC(C)NCC(O)c1ccc(NS(C)(=O)=O)cc1` (centres undefined), the Potency entry is “inactive”. For the molecule `CCN(CC)CC#CCOC(=O)C(O)(c1ccccc1)C1CCCCC1` (centres undefined), the Potency is 12.6 µM (active). In the case of `CCCCS(=N)(=O)CCC(N)C(=O)O` (centres undefined), the Potency result was “inactive”. Same read-out and setting: as for `O=C(O)C1CCCN(CCC=C(c2ccccc2)c2ccccc2)C1` (centres undefined), the entry is “inactive”; as for `NC(=O)c1cccc(N)c1`, “inactive”; as for `COc1cc2ncnc(Nc3cccc(Cl)c3)c2cc1OC`, 5.62 µM (active). For `CCN1CCCC1CNC(=O)c1cc(S(N)(=O)=O)ccc1OC` (centres undefined), the Potency result is “inactive”.

For the molecule `OCc1ccc(-c2nn(Cc3ccccc3)c3ccccc23)o1`, the Potency result is “inactive”.

With `Cc1ccc(S(=O)(=O)N[C@@H](Cc2ccccc2)C(=O)CCl)cc1`, the Potency entry is “inactive”.

The values above are taken from PubChem BioAssay (NCATS).
